# Test results published in paper PMC5540273 (PLoS ONE, 2017).
# “And” between values parts separate entries of the source, which are not always exact repeats. Equal values may be shown once. Read-outs that look alike come from different tables or passages of the source.
# Experiments:
# ROCK1 = conditions: n = 1
# ROCK2 = conditions: n = 1
# ROS1 = conditions: n = 1
# [1] = system: RPS6KA4(Kin.Dom.1-N-terminal); conditions: n = 1
# [2] = system: RPS6KA4(Kin.Dom.2-C-terminal); conditions: concentration: 1 μM, replicates: in singlicate; n = 1
# [3] = system: RPS6KA5(Kin.Dom.1-N-terminal); conditions: n = 1
# [4] = system: RPS6KA5(Kin.Dom.2-C-terminal); conditions: n = 1
# [5] = system: T1, RSK1(Kin.Dom.1-N-terminal); conditions: n = 1
# T1 construct: gene RPS6KA1
# [6] = system: T2, RSK1(Kin.Dom.2-C-terminal); conditions: n = 1
# T2 construct: gene RPS6KA1
# [7] = system: T3, RSK2(Kin.Dom.1-N-terminal); conditions: n = 1
# T3 construct: gene RPS6KA3
# [8] = system: T4, RSK2(Kin.Dom.2-C-terminal); conditions: n = 1
# T4 construct: gene RPS6KA3
# [9] = system: T5, RSK3(Kin.Dom.1-N-terminal); conditions: n = 1
# T5 construct: gene RPS6KA2
# [10] = system: T6, RSK3(Kin.Dom.2-C-terminal); conditions: n = 1
# T6 construct: gene RPS6KA2
# [11] = system: T7, RSK4(Kin.Dom.1-N-terminal); conditions: concentration: 1 μM, replicates: in singlicate; n = 1
# T7 construct: gene RPS6KA6
# [12] = system: T8, RSK4(Kin.Dom.2-C-terminal); conditions: n = 1
# T8 construct: gene RPS6KA6
# S6K1 = conditions: n = 1
# SBK1 = conditions: n = 1
# SGK2 = conditions: concentration: 1 μM, replicates: in singlicate; n = 1
# SGK3 = conditions: n = 1
# SGK = conditions: concentration: 1 μM, replicates: in singlicate; n = 1
# [13] = concentration: 1 μM, replicates: in singlicate
# [14] = concentration: 1 μM,replicates: in singlicate, 1 µM
# 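Also: KINOMEscan kinase panel screen.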
compound,measurement,setting,value
O=S(=O)(c1ccc(-c2ccnc3[nH]ccc23)cc1)N1CCCC1 [GSK846226],%Inh,ROCK1; [13],81%
same,%Inh,ROCK2; [13],82%
same,%Inh,ROS1; [13],12%
same,%Inh,[1]; [13],5%
same,%Inh,[2],56%
same,%Inh,[3]; [13],8%
same,%Inh,[4]; [13],76%
same,%Inh,[5]; [13],8%
same,%Inh,[6]; [13],54%
same,%Inh,[7]; [13],18%
same,%Inh,[8]; [13],0%
same,%Inh,[9]; [13],0%
same,%Inh,[10]; [13],38%
same,%Inh,[11],0%
same,%Inh,[12]; [13],35%
same,%Inh,S6K1; [13],5%
same,%Inh,SBK1; [13],4%
same,%Inh,SGK2,0%
same,%Inh,SGK3; [13],0%
same,%Inh,SGK,0%
Cn1cncc1-c1ccc2ncnc(Nc3ccc(OCc4ccccc4)cc3)c2c1 [GW320571],%Inh,ROCK1; [13],3%
same,%Inh,ROCK2; [13],17%
same,%Inh,ROS1; [13],9%
same,%Inh,[1]; [13],13%
same,%Inh,[2],0%
same,%Inh,[3]; [13],28%
same,%Inh,[4]; [13],0%
same,%Inh,[5]; [13],0%
same,%Inh,[6]; [13],0%
same,%Inh,[7]; [13],18%
same,%Inh,[8]; [13],20%
same,%Inh,[9]; [13],23%
same,%Inh,[10]; [13],0%
same,%Inh,[11],19%
same,%Inh,[12]; [13],0%
same,%Inh,S6K1; [13],2%
same,%Inh,SBK1; [13],28%
same,%Inh,SGK2,0%
same,%Inh,SGK3; [13],0%
same,%Inh,SGK,0%
Cc1cccc(-c2cc(Nc3ccncc3)c3ccccc3n2)n1 [GSK223675],%Inh,ROCK1; [13],0%
same,%Inh,ROCK2; [13],0%
same,%Inh,ROS1; [13],0%
same,%Inh,[1]; [13],0%
same,%Inh,[2],0%
same,%Inh,[3]; [13],5%
same,%Inh,[4]; [13],100%
same,%Inh,[5]; [13],30%
same,%Inh,[6]; [13],35%
same,%Inh,[7]; [13],0%
same,%Inh,[8]; [13],0%
same,%Inh,[9]; [13],5%
same,%Inh,[10]; [13],10%
same,%Inh,[11],0%
same,%Inh,[12]; [13],21%
same,%Inh,S6K1; [13],0%
same,%Inh,SBK1; [13],3%
same,%Inh,SGK2,0%
same,%Inh,SGK3; [13],0%
same,%Inh,SGK,0%
CSc1nn2c(=O)cc(N3CCOCC3)nc2n1Cc1cccc(C(F)(F)F)c1C [GSK2363608],%Inh,ROCK1; [14],98.3% and 17%
same,%Inh,ROCK2; [14],98.9% and 0%
same,%Inh,ROS1; [14],14% and 0%
same,%Inh,[1]; [14],28% and 0%
same,%Inh,[2],0%
same,%Inh,[3]; [14],12% and 0%
same,%Inh,[4]; [14],19% and 9%
same,%Inh,[5]; [14],20% and 10%
same,%Inh,[6]; [14],1% and 0%
same,%Inh,[7]; [14],9% and 2%
same,%Inh,[8]; [14],0% and 5%
same,%Inh,[9]; [14],0% and 16%
same,%Inh,[10]; [14],10% and 0%
same,%Inh,[11],0%
same,%Inh,[12]; [14],3% and 0%
same,%Inh,S6K1; [14],3% and 10%
same,%Inh,SBK1; [14],1% and 2%
same,%Inh,SGK2,0%
same,%Inh,SGK3; [14],6% and 4%
same,%Inh,SGK,0%
Cc1cc(N2Cc3ccccc3C2)nc(Nc2ccc(S(=O)(=O)N3CCOCC3)cc2)n1.Cl [GSK1669917],%Inh,ROCK1; [13],0%
same,%Inh,ROCK2; [13],0%
same,%Inh,ROS1; [13],18%
same,%Inh,[1]; [13],5%
same,%Inh,[2],0%
same,%Inh,[3]; [13],0%
same,%Inh,[4]; [13],0%
same,%Inh,[5]; [13],0%
same,%Inh,[6]; [13],17%
same,%Inh,[7]; [13],0%
same,%Inh,[8]; [13],0%
same,%Inh,[9]; [13],0%
same,%Inh,[10]; [13],7%
same,%Inh,[11],0%
same,%Inh,[12]; [13],1%
same,%Inh,S6K1; [13],2%
same,%Inh,SBK1; [13],16%
same,%Inh,SGK2,0%
same,%Inh,SGK3; [13],9%
same,%Inh,SGK,0%
CS(=O)(=O)c1ccc(-c2c(-c3ncn[nH]3)sc(N3CCOCC3)c2C#N)cc1,%Inh,ROCK1; [13],0%
same,%Inh,ROCK2; [13],15%
same,%Inh,ROS1; [13],14%
same,%Inh,[1]; [13],4%
same,%Inh,[2],0%
same,%Inh,[3]; [13],0%
same,%Inh,[4]; [13],0%
same,%Inh,[5]; [13],16%
same,%Inh,[6]; [13],14%
same,%Inh,[7]; [13],4%
same,%Inh,[8]; [13],0%
same,%Inh,[9]; [13],0%
same,%Inh,[10]; [13],98%
same,%Inh,[11],0%
same,%Inh,[12]; [13],100%
same,%Inh,S6K1; [13],10%
same,%Inh,SBK1; [13],0%
same,%Inh,SGK2,0%
same,%Inh,SGK3; [13],24%
same,%Inh,SGK,0%
Cn1ccc2ncnc(Oc3cccc(C(=O)Nc4ccccc4)c3)c21,%Inh,ROCK1; [13],0%
same,%Inh,ROCK2; [13],16%
same,%Inh,ROS1; [13],4%
same,%Inh,[1]; [13],0%
same,%Inh,[2],18%
same,%Inh,[3]; [13],19%
same,%Inh,[4]; [13],0%
same,%Inh,[5]; [13],0%
same,%Inh,[6]; [13],9%
same,%Inh,[7]; [13],0%
same,%Inh,[8]; [13],0%
same,%Inh,[9]; [13],0%
same,%Inh,[10]; [13],13%
same,%Inh,[11],14%
same,%Inh,[12]; [13],0%
same,%Inh,S6K1; [13],0%
same,%Inh,SBK1; [13],0%
same,%Inh,SGK2,2%
same,%Inh,SGK3; [13],26%
same,%Inh,SGK,0%
CCn1c(-c2ccccn2)nc2cnccc21 [SB-736398],%Inh,ROCK1; [13],14%
same,%Inh,ROCK2; [13],30%
same,%Inh,ROS1; [13],0%
same,%Inh,[1]; [13],13%
same,%Inh,[2],0%
same,%Inh,[3]; [13],15%
same,%Inh,[4]; [13],0%
same,%Inh,[5]; [13],65%
same,%Inh,[6]; [13],0%
same,%Inh,[7]; [13],15%
same,%Inh,[8]; [13],32%
same,%Inh,[9]; [13],5%
same,%Inh,[10]; [13],0%
same,%Inh,[11],1%
same,%Inh,[12]; [13],0%
same,%Inh,S6K1; [13],7%
same,%Inh,SBK1; [13],0%
same,%Inh,SGK2,2%
same,%Inh,SGK3; [13],0%
same,%Inh,SGK,3%
Cc1cccc(-c2nc(-c3ccc(S(C)(=O)=O)cc3)sc2-c2ccnc(NCCc3ccccc3)c2)c1,%Inh,ROCK1; [13],0%
same,%Inh,ROCK2; [13],0%
same,%Inh,ROS1; [13],0%
same,%Inh,[1]; [13],5%
same,%Inh,[2],2%
same,%Inh,[3]; [13],18%
same,%Inh,[4]; [13],0%
same,%Inh,[5]; [13],0%
same,%Inh,[6]; [13],8%
same,%Inh,[7]; [13],0%
same,%Inh,[8]; [13],0%
same,%Inh,[9]; [13],5%
same,%Inh,[10]; [13],0%
same,%Inh,[11],0%
same,%Inh,[12]; [13],0%
same,%Inh,S6K1; [13],0%
same,%Inh,SBK1; [13],0%
same,%Inh,SGK2,2%
same,%Inh,SGK3; [13],0%
same,%Inh,SGK,0%
O=C(Nc1ccccc1)Nc1cccc(Oc2ccc3nccn3n2)c1,%Inh,ROCK1; [13],0%
same,%Inh,ROCK2; [13],0%
same,%Inh,ROS1; [13],0%
same,%Inh,[1]; [13],43%
same,%Inh,[2],0%
same,%Inh,[3]; [13],0%
same,%Inh,[4]; [13],0%
same,%Inh,[5]; [13],0%
same,%Inh,[6]; [13],0%
same,%Inh,[7]; [13],0%
same,%Inh,[8]; [13],32%
same,%Inh,[9]; [13],9%
same,%Inh,[10]; [13],14%
same,%Inh,[11],0%
same,%Inh,[12]; [13],0%
same,%Inh,S6K1; [13],0%
same,%Inh,SBK1; [13],0%
same,%Inh,SGK2,8%
same,%Inh,SGK3; [13],9%
same,%Inh,SGK,0%
C[C@@H]1CCCCN1c1cc(-c2ccc3c(N)n[nH]c3c2)nc(N)n1 [GSK2258759],%Inh,ROCK1; [13],0%
same,%Inh,ROCK2; [13],0%
same,%Inh,ROS1; [13],5%
same,%Inh,[1]; [13],4%
same,%Inh,[2],0%
same,%Inh,[3]; [13],14%
same,%Inh,[4]; [13],10%
same,%Inh,[5]; [13],5%
same,%Inh,[6]; [13],14%
same,%Inh,[7]; [13],0%
same,%Inh,[8]; [13],0%
same,%Inh,[9]; [13],0%
same,%Inh,[10]; [13],19%
same,%Inh,[11],0%
same,%Inh,[12]; [13],24%
same,%Inh,S6K1; [13],0%
same,%Inh,SBK1; [13],0%
same,%Inh,SGK2,0%
same,%Inh,SGK3; [13],3%
same,%Inh,SGK,0%
